HEK293 tox: Cytotoxic Profiling in HEK 293 Cell Line of Diverse Libraries Using Quantitative High-Throughput Screening; HEK 293 viability, ATP luminescence (CellTiter-Glo), 48-72 h; Potency, µM (doses to about 115 µM), for inactives: at the top dose activity change, negative = cytotoxicity, most hits filed as inhibitors; 6.6% of 94,000 active; note: nearly all actives have a fitted effect of over 60% in size
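qHTS cytotoxicity; HEK 293, 250 cells/well; compound pinned; 48 or 72 hr, 37 degree Celsius, 5% CO2, 95% humidity; CellTiter-Glo, 10 min RT; luminescence (ATP).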
hNpr1 antagonist: Natriuretic polypeptide receptor (hNpr1) antagonism - Primary qHTS. Atrial natriuretic peptide receptor 1 (Homo sapiens), P16066. Potency, µM (titrated, usually from 46.3 µM), without a hit: top-dose activity change, negative = inhibition, usual class: inhibitors. AID 1347048, 2019. 1.6% of 76,000 active. HEK293 hNpr1 GloSensor cGMP, ANP-stimulated luminescence; calls by dose curve; note: nearly all actives have a fitted effect of over 60% in size
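HEK293 cells stably expressing human Npr1 and cGMP GloSensor pGS-40F, loaded 2 h with 2% GloSensor reagent, given compound 30 min at room temperature. Luminescence read before and 20 min after 0.1 nM hNppA.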
3T3 cytotox: Cytotoxic Profiling in NIH 3T3 Cell Line of Diverse Libraries Using Quantitative High-Throughput Screening | 4.3% of 94,000 active | Potency, µM (top dose mostly 96.7 µM), for the others: at the highest dose activity change, negative = cytotoxicity, most hits filed as inhibitors | AID 1345082, 2018 | NIH 3T3 viability, CellTiter-Glo ATP luminescence, 48-72 h; note: nearly all actives have a fitted effect of over 55% in size
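Mouse fibroblast NIH 3T3 cells, 400 per well, received compound via pintool and were incubated for 48 or 72 hr prior to CellTiter-Glo ATP luminescence measurement.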
GPT2 inh: Primary qHTS assay for inhibitors of Glutamate pyruvate transaminase 2 (GPT2); Alanine aminotransferase 2 (Homo sapiens), Q8TD30; Recombinant GPT2, coupled pyruvate oxidase/HRP Amplex Red fluorescence; Potency, µM (doses to about 57.7 µM), for the others: top-dose activity change, negative = inhibition, usual class: inhibitors; 0.25% of 100,000 active; note: nearly all actives have a fitted effect of over 60% in size
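GPT2 10ng/uL, a-KG 250uM, L-Ala 2mM, HEPES pH7.5 + 0.0001% Tween; 30 min RT. Then Amplex mix (PO/HRP/ThPP), 30 min RT dark, fluorescence. AOA 50uM used as positive control.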
FLuc inh: Firefly luciferase inhibition profiling of diverse chemical library using quantitative high-throughput screening. purified P. pyralis luciferase, luminescence, biochemical. Potency, µM (series often up to 115 µM), hits mostly inhibitors. 2.5% of 76,000 active; note: nearly all actives have a fitted effect of over 65% in size
Target sequence (P08659 whole entry, looked up): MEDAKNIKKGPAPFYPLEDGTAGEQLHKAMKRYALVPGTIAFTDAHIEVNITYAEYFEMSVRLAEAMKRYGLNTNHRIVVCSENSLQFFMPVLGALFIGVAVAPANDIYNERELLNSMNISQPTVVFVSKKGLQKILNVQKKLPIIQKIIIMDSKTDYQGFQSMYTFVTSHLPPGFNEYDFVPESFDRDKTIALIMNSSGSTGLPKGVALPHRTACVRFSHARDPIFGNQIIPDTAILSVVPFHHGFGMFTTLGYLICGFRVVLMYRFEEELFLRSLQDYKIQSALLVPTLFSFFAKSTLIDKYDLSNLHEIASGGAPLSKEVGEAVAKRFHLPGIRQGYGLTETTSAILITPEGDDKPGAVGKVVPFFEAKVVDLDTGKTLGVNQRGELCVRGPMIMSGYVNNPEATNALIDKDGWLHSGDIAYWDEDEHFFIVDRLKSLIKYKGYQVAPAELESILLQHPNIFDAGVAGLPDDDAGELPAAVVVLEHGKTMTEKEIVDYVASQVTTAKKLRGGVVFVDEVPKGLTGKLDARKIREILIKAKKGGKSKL
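Purified 10nM P. pyralis luciferase with 10uM D-luciferin and 10uM ATP in 50mM Tris acetate pH 7.5, 10mM Mg acetate, 0.01% Tween-20, 0.05% BSA. qHTS titration; luminescence read by CCD imager.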
Starred values were filed as active, the others as inactive; [ ] = another dose, or the depositor's remark. In the library only some 10% were active in any assay of this set; here they are far more common. Unless noted, calls come from the whole dose curve; as a rule, active = well fitted curve in the direction sought with a large enough effect; inconclusive = small, poorly fitted or top-dose-only effect, or another doubt; inactive = no such curve, though single readings can be large; an effect the other way counts as inactive or inconclusive. % is set by controls: 0 for no effect and ±100 for the full control effect; potency is the fitted concentration of half-maximal effect.

COc1ccc(CN2C(=O)[C@@H]3C[C@@H](CN3CC3CC3)Oc3ccccc32)cc1 was read as HEK293 tox inconclusive, hNpr1 antagonist -30%[70.6 µM], 3T3 cytotox 79µM*, GPT2 inh -2%[88.5 µM] and FLuc inh inactive.
For Cc1cc(C(=O)N2CC(Oc3ccc(-c4nc(-c5ccccc5)no4)cc3)C2)n(C)n1 the results were HEK293 tox 11µM*, hNpr1 antagonist 5.6µM*, 3T3 cytotox inconclusive, GPT2 inh -25% and FLuc inh inconclusive.
COc1ccc(C(=O)N2CCC3(CC2)OC(=O)N(Cc2cccnc2)C3(C)c2ccccc2)cn1 (centres undefined) was read as HEK293 tox inactive, hNpr1 antagonist 0%, 3T3 cytotox 40µM*, GPT2 inh 2% and FLuc inh inactive.
Screening C[C@@H]1O[C@@H](O[C@H]2[C@H](OC(=O)[C@]34CCC(C)(C)C[C@H]3C3=CCC5[C@@]6(C)CC[C@H](O[C@@H]7O[C@H](CO[C@@H]8OC[C@H](O)[C@H](O)[C@H]8O[C@@H]8OC[C@@H](O)[C@H](O)[C@H]8O)[C@@H](O)[C@H](O)[C@H]7O)C(C)(C)C6CC[C@@]5(C)[C@]3(C)C[C@H]4O)O[C@H](CO)[C@@H](O)[C@@H]2O)[C@H](O[C@@H]2O[C@H](CO)[C@@H](O)[C@H](O)[C@H]2O)[C@H](O)[C@H]1O[C@@H]1OC[C@@H](O)[C@H](O[C@@H]2OC[C@@H](O)[C@H](O)[C@H]2O)[C@H]1O (some centres undefined) returned GPT2 inh -1%[11.5 µM].
Screening CCC(C(=O)N1CCCN(c2cc(-c3ccc(OC)cc3)[nH]n2)CC1)c1ccccc1 (centres undefined) returned HEK293 tox 40µM*, hNpr1 antagonist -2%, 3T3 cytotox inconclusive, GPT2 inh inconclusive and FLuc inh inactive.
Screening COc1ccc(-c2cc(N3CCCC(NC(=O)c4cccc(NC(C)=O)c4)C3)n[nH]2)cc1 (centres undefined) returned HEK293 tox inconclusive, hNpr1 antagonist -6%, 3T3 cytotox inconclusive, GPT2 inh inconclusive and FLuc inh 28µM*.
For Cc1nn(-c2ccccc2)c2c1C(C)N(C1CCN(C(=O)c3cccc(C(F)(F)F)c3)C1)C2=O (centres undefined) the results were HEK293 tox 35µM* and 3T3 cytotox inconclusive.
Screening Cc1nc(CN2C(=O)OC3(CCN(CCc4ccccc4)CC3)C2(C)c2ccccc2)cs1 (centres undefined) returned HEK293 tox inconclusive, hNpr1 antagonist -10%, 3T3 cytotox -22%, GPT2 inh 0% and FLuc inh inactive.
COc1ccc(Nc2ccnc(N3CCN(C(=O)c4ccccc4F)CC3)n2)cc1 was read as HEK293 tox inconclusive, 3T3 cytotox 35µM* and GPT2 inh -18%.
For COc1ccc(-c2cc(N3CCCN(C(=O)C(C)c4ccccc4)CC3)n[nH]2)cc1 (centres undefined) the results were HEK293 tox 79µM*, hNpr1 antagonist -2%, 3T3 cytotox inconclusive, GPT2 inh inconclusive and FLuc inh inactive.
CC(C)Cc1cc(CC2(NCc3ccccc3O)COC2)no1 was read as HEK293 tox inconclusive, hNpr1 antagonist 3%[70.6 µM], 3T3 cytotox inconclusive, GPT2 inh -7%[88.5 µM] and FLuc inh inactive.
C#CCNC(=O)c1cc(-c2ccccc2OC)nc2c1cnn2C was read as HEK293 tox -18%, 3T3 cytotox -20% and GPT2 inh -10%.
For CCOc1ccccc1CN1CCC2(CCN(CCc3ccc(OC)cc3)CC2)Oc2ccccc21 the results were HEK293 tox inconclusive, hNpr1 antagonist 3%, 3T3 cytotox inconclusive, GPT2 inh inconclusive and FLuc inh inactive.
Screening Cc1cc(C)cc(-c2ccc(CN3CCCC3C(=O)Nc3ccccc3Cl)cc2)c1 (centres undefined) returned HEK293 tox -15%, 3T3 cytotox -18% and GPT2 inh inactive.
`Cc1ccccc1-c1noc(CNCc2nc3ccc(Cl)cc3[nH]2)n1` gave HEK293 tox 79µM*, hNpr1 antagonist -3%, 3T3 cytotox inconclusive, GPT2 inh -9% and FLuc inh inactive.
